Source: PubChem BioAssay
In the library only some 2.4% were active in any assay of this set; here they are far more common.
D2 ag-1: activates the human D2 dopamine receptor; AID 624465; P14416; DiscoveRx PathHunter D2 beta-arrestin, luminescence, 90 min; 100% = 57 uM dopamine signal; 360,000 tested, 0.084% active; activation, % (concentration not given with the values); in the data active = activation above about 40%; inconclusive = between about 15% and that limit
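DiscoveRx PathHunter D2 beta-arrestin cells (2,100/well) attached overnight, then compound-stimulated 90 min at 37 C in HBSS/10 mM HEPES/0.1% Tween-20 buffer; beta-galactosidase complementation read by luminescence after 1 h at ambient temperature. Dopamine 57 uM final (EC100) as control.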
D2 antag: antagonists of human D2 dopamine receptor | P14416 | HEK293 TREx D2 cells, calcium flux, dopamine EC80 | inhibition, % at 10 µM | 340,000 tested, 2% active | AID 485344; in the data active = inhibition above about 30%; inactive = below that, where a call was filed; also: 0% is about no effect
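Dopamine at EC80 is the agonist stimulus; test compounds precede it by 180 s. Calcium flux read kinetically in a force-coupled, inducible HEK293 T-REx D2 cell line.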
D2 PAM-1: D2 dopamine receptor (human) potentiation | P14416 | HEK293 T-REx D2, calcium flux, EC20 dopamine potentiation | potentiation, % at 10 µM | 340,000 tested, 0.34% active;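 active = potentiation over 3 SD above the plate norm, cut at about 30% in these data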; also: 0% is about no effect
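Cells plated with tetracycline inducer and held overnight at 30 C; calcium dye loaded 30–90 min at room temperature; baseline taken, compound added and read 180 s; EC20 dopamine then added and read 180 s.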
D2 PAM-2: positive allosteric modulators of human D2 dopamine receptor; P14416; DiscoveRx D2 beta-arrestin cells, luminescence, 90 min; 100% = 57 uM dopamine signal; potentiation, % (concentration not given with the values); 360,000 tested, 0.23% active; AID 624464; in the data active = potentiation above about 50%; inconclusive = mostly about 30% to 49%
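D2 cells co-treated with compound plus 50 nM dopamine (EC20) for 90 min at 37 deg C to detect potentiation. Beta-arrestin recruitment was read as enzyme-fragment luminescence after 1 h at ambient temperature. Full response was set by 57 uM dopamine.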
D2 ag-2: activates the human D2 dopamine receptor; P14416; 340,000 tested, 0.53% active; HEK293 T-REx D2 cells, calcium flux agonist mode; AID 485358; activation, % at 2 µM;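 active = activation over 3 SD above normal in the single-dose calcium agonist read, cut at about 30% in these data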; also: 0% is about no effect
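HEK293 Trex D2 cells, tetracycline-induced, o/n 30 C 5% CO2; no-wash Ca dye, RT 30–90 min; 10-cycle baseline, 23 nl cpd added, kinetic Ca read 180 s; agonist hits = positive Ca response.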
D3 ag: activates human D3 dopamine receptor beta-arrestin recruitment | shares compounds with D2 ag-2 | DiscoveRx D3 beta-arrestin cells, luminescence, 90 min | Potency, µM (highest dose often 76.9 µM), for the others: at the top dose activation, actives largely listed as activators | 2,300 tested, 4% active | AID 720506;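 also: potency is read from the fitted curve at half-maximal effect; 100% = dopamine control response; nearly all actives have a fitted effect of over 70% in size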
Target sequence (P35462 whole entry, looked up): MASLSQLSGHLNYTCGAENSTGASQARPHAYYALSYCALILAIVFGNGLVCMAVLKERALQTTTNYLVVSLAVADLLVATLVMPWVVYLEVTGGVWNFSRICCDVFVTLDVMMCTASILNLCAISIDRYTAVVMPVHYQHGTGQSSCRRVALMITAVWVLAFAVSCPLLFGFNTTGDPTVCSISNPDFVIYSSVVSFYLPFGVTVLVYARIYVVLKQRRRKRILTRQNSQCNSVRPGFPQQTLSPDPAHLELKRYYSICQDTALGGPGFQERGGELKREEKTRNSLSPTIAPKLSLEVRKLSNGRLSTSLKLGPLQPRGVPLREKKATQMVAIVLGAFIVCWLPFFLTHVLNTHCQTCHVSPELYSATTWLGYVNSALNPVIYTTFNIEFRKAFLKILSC
D2 ag-3: D2 receptor agonism, beta-arrestin counterscreen. Potency, µM (series often up to 76.9 µM), inactives show top-dose activation, actives largely listed as activators. 2,300 tested, 5.9% active. shares compounds with D2 ag-2. DiscoveRx PathHunter D2 beta-arrestin, luminescence, 90 min; response scale: percent relative to full dopamine signal. AID 720507; also: potency is read from the fitted curve at half-maximal effect; % of control where 0% means no effect; nearly all actives have a fitted effect of over 70% in size
* = called active by the depositor; ? = inconclusive; . = not tested or not shown. Unless noted, calls follow the shape of the dose curve; as a rule, active = well fitted activation curve with a large enough effect; inconclusive = small, poorly fitted or top-dose-only effect; inactive = flat fitted curve, though single readings scatter.

SMILES	D2 ag-1	D2 antag	D2 PAM-1	D2 PAM-2	D2 ag-2	D3 ag	D2 ag-3
CC(C)OC(=O)c1c(NS(=O)(=O)c2ccccc2)sc2c1CCCC2	-2	26	3	-1	1	-11%	-5%
CCC(C)NC(=O)Cn1c(=O)n(-c2ccc(C)c(C)c2)c(=O)c2c3c(sc21)CCCCC3 (stereo not drawn)	.	.	1	.	0	.	.
CN1CCCN(C(=O)CNC(=O)Cc2ccccc2)CC1	-1	2	9	-11	1	.	.
COC(=O)C(N)Cc1ccc(O)c(O)c1 (stereo not drawn)	8	-4	-5	26	41*	26%	21%
COc1ccc(-n2nc([N+](=O)[O-])c(=NCCCN3CCCC3=O)n2O)cc1	10	7	-4	23	-1	.	.
Cc1cc(C(=O)NCCN2CCN(c3cccc(Cl)c3)CC2)n(-c2ccccc2)n1	-4	12	-5	-8	-3	.	.
CCOc1ccc(/C=C/c2nc(C#N)c(N3CCN(c4ccccc4)CC3)o2)cc1	.	.	7	.	1	.	.
COc1cc2[nH]c(=O)n(CCC(=O)NCCCN3CCN(c4ccccc4F)CC3)c(=O)c2cc1OC	6	96*	-34	-17	51*	?	19%
CC(COc1ccccc1)N1CCC(CO)(Cc2ccccc2)CC1 (stereo not drawn)	?	85*	-12	-11	68*	6%	?
O=C(CSc1ccc(-c2ccccn2)nn1)Nc1cccc(F)c1	2	-11	-20	-4	71*	10%	9%
CCC(=O)N1CCc2cc(S(=O)(=O)CCC(=O)Nc3ccc(C)cn3)ccc21	3	64*	-20	0	57*	6%	19%
Cc1ccc(CN2CCN(c3ncccn3)CC2)o1	?	86*	-26	?	85*	-6%	?
Cc1cc(C(=O)Nc2ccccc2C)on1	-4	-3	8	-4	0	.	.
O=C(O)C1CCCC2CN3CCc4c([nH]c5ccccc45)C3C(O)C21 (stereo not drawn)	?	57*	-12	-15	26	-1%	?
O=C(c1ccc2c(c1)OCO2)N1CCC(Cc2ccccc2)CC1	-4	-5	-1	-6	-1	.	.
Cc1cccc(-c2noc(CSc3nc(-c4ccc(F)cc4)cc(=O)[nH]3)n2)c1	.	.	-9	.	1	.	.
CC(C)CN(C(=O)Cn1nnc(-c2ccc(Cl)cc2)n1)C1CCS(=O)(=O)C1 (stereo not drawn)	-5	.	.	-16	.	.	.
COc1cccc(NC(=O)N2CCCC2C(=O)NCc2ccco2)c1 (stereo not drawn)	4	6	13	-6	0	.	.
O=C(NCCNC1CCC(c2ccccc2)CC1)c1cccs1 (stereo not drawn)	-2	48*	-11	-18	50*	-5%	-3%
CCCCN(C(=O)c1ccccc1Cl)C(CC(C)C)c1nc2ccccc2[nH]1 (stereo not drawn)	-7	.	.	-5	.	.	.
CSCCCN1CC[C@@H](N2CCN(c3ccccc3F)CC2)[C@H](O)C1	?	79*	-21	8	76*	19%	?
CC(C)CC(=O)N1CCN(Cc2ccc3c(c2)OCO3)CC1	?	29	-24	10	80*	-11%	?
CCOc1cc(S(=O)(=O)NCCc2c(C)[nH]c3ccc(C)cc23)ccc1F	.	.	3	.	0	.	.
O=S(=O)(c1ccc(Cl)nc1)N1CCCC1	-3	.	.	-3	.	.	.
COCCN=c1scc(-c2ccco2)n1/N=C/c1ccc(O)c(O)c1O	70*	77*	-30	88*	68*	35µM*	35µM*
SMILES	D2 ag-1	D2 antag	D2 PAM-1	D2 PAM-2	D2 ag-2	D3 ag	D2 ag-3
CCc1nc(N2CCOCC2)c(C#N)c2c1COC(C)(C)C2	2	-14	-1	-3	-3	.	.
COc1ccc(NS(=O)(=O)c2cc(NC(=O)C(CC(C)C)NC(N)=O)ccc2N2CCOCC2)cc1 (stereo not drawn)	-2	.	.	0	.	.	.
Cc1ncoc1C(=O)N1CCc2c([nH]c3ccccc23)C1C1CCCCC1 (stereo not drawn)	1	-10	1	-2	0	.	.
C=CCSc1nc2sc(C)c(C)c2c(=O)n1CC=C	-4	12	1	-23	0	.	.
O=C(c1ccco1)N1CCN(Cc2cccc3ccccc23)CC1	14	76*	-23	14	58*	?	?
CCN(C(=O)COC(=O)CCCOc1ccccc1)c1c(N)n(Cc2ccccc2)c(=O)[nH]c1=O	0	-28	-26	-1	0	-3%	-6%
O=C(CN1CCN(c2ncccn2)CC1)Nc1ccccc1-n1cccc1	5	-21	-12	-12	38*	1%	16%
CNC(=O)c1sccc1-n1cccc1	-1	-9	0	-19	0	.	.
Cc1cccc(C)c1Nc1nnc(SCC(=O)NC2CCS(=O)(=O)C2)s1 (stereo not drawn)	3	27	-13	6	1	.	.
C=CCNc1nc(Cl)nc(Nc2ccc(OC)cc2OC)n1	-1	-13	1	-4	0	.	.
CC(C)(C)c1ccccc1OCC(O)CN1CCN(c2ccccn2)CC1 (stereo not drawn)	1	62*	-16	0	22	?	27%
CCC(NC(=O)c1ccc([N+](=O)[O-])cc1[N+](=O)[O-])c1ccccc1 (stereo not drawn)	11	-2	7	74*	1	.	.
CC(OC(=O)CNC(=O)c1ccc(Br)cc1)C(=O)NC1CCCCC1C (stereo not drawn)	-5	3	-7	-11	0	-1%	0%
O=C(CSC1=NS(=O)(=O)c2cc(Cl)ccc2N1)NCCc1ccccc1	2	21	-20	8	41*	8%	6%
CN(CC(=O)NCc1ccccc1)CC(=O)Nc1ccc(Cl)c(C(F)(F)F)c1	7	22	3	-1	2	4%	3%
N#CC1(NC(=O)COC(=O)c2ncc(Cl)c(Cl)c2Cl)CCCCC1	0	-4	7	26	1	.	.
Nc1nc(N)nc(-c2ccc(Cl)c(Cl)c2)n1	-1	-9	-6	-3	2	-1%	-4%
O=C(O)C1=C[C@@H](c2ccc3c(c2)OCO3)C[C@@H](OCc2ccc(CO)cc2)O1	1	-8	12	-36	0	.	.
